Laboratory results: PubChem BioAssay AID651804 (National Center for Advancing Translational Sciences (NCATS), 2012)
The campaign covered roughly 1,200 compounds. About 20 (2%) were called active. Roughly 23% stayed inconclusive and do not appear here. The call rests on the fitted dose curve; in most records, active means well fitted inhibition curve with a large enough effect; inconclusive means small, poorly fitted or top-dose-only effect; inactive means no such curve, though single readings can be large or run the other way. What follows is part of a selection rich in actives, with near analogues and random picks from the rest.

These compounds were tested against Transcriptional regulator ERG (Homo sapiens) (UniProt P11308) (assay: qHTS for Small Molecule Inhibitors of the ERG Ets/DNA interaction: HTRF assay against cherry picks). Details: His-ERG Ets domain with biotin-DNA; series mostly up to 154 µM.
Text: The Ets family of proteins is a family of ~30 conserved transcription factors defined by the presence of an ~85 amino acid domain referred to as the Ets domain, which mediates sequence-specific DNA binding to a core DNA element GGAA/T.The Ets family member ERG has been linked to several neoplasms. […] More extensive studies of the effects of over-expression of ERG in prostate cells have recently been carried out and have shown that over-expression of ERG results in increased invasion. […] We will carry out a high throughout screen to identify inhibitors of the interaction between ERG and DNA using a fluorescence polarization (FP) assay with a His-tagged ERG Ets domain and fluorescently-labeled DNA probes to develop small molecule inhibitors of this interaction as probes to test this hypothesis and lay the groundwork for the development of targeted therapies against ERG. This is the counterscreen against the cherry picks. NIH Molecular Libraries Probe Production Network [MLPCN] NIH Chemical Genomics Center [NCGC] Grant: NS066464 PI Name: John Bushweller, University of Virgina
2 ul of protein solution (200 nM ERG domain in 300mM KCl, 50mM Tris-HCl, 1mM EDTA, 1mM DTT, pH 7.5); 20 nl Control plate and compound library plate; 2 ul of 200 nM biotin-DNA; incubate for 10 min at RT; 1 ul of anti-His antibody conjugated to the long-life fluorescent cryptate donner […] (5ng/ul) and streptavidin conjugated to the acceptor compound […] (0.2 ng/ul) mix; incubate 10 min and measure FRET (Excitation = 320 nm, Emission = 615, 665 nm).
Potency means the concentration at half of the fitted maximal effect.

Sequence of Transcriptional regulator ERG (Homo sapiens) (P11308 whole entry, looked up, the tested form may be a part): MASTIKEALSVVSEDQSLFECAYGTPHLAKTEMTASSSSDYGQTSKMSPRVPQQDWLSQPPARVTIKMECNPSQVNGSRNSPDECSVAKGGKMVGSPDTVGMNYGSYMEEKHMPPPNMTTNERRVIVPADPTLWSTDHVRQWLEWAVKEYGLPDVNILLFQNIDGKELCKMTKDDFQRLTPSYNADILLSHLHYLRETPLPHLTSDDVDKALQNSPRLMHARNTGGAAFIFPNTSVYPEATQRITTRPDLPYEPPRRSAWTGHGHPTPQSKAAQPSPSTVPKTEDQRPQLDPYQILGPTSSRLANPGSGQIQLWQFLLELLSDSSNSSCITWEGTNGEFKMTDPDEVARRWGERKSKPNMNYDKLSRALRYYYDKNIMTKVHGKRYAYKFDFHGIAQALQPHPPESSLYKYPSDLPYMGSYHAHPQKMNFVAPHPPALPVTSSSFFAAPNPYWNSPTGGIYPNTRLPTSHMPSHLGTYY

Potency, inactive:
Cc1nn(-c2ccc(Cl)cc2)c2[nH]c(CCl)cc(=O)c12
COc1ccc(S(=O)(=O)NCC2CC3C=CC2C3)cc1OC (stereo not drawn)
COc1ccc(N(CCC(=O)Nc2ccccc2F)S(=O)(=O)c2ccc(C)cc2C)cc1
COc1ccc(-c2cccc(NS(=O)(=O)c3cc([N+](=O)[O-])ccc3C)c2)nn1
Cc1cc(C(=O)COC(=O)C23CC4CC(CC(O)(C4)C2)C3)c(C)n1C
CCNc1nc(OCC)nc(N2CCC(Cc3ccccc3)CC2)n1
CCCCn1c(N)c(N(CCOC)C(=O)c2ccc(S(=O)(=O)N3CCCCC3)cc2)c(=O)[nH]c1=O
Cc1sc2nc(CSC(C)C(=O)Nc3ccc(C(N)=O)cc3)[nH]c(=O)c2c1C (stereo not drawn)
COc1cc(SC)ccc1C(=O)NC(C)C
CN(C)CCCNc1c2ccccc2nc2ccccc12
CC(C)CCNC(=O)c1ccc2c(SCC(=O)O)c3c(nc2c1)CCCC3
CC(C)(CNC(=O)CC1C(=O)NCCN1Cc1cccc(F)c1)N1CCOCC1 (stereo not drawn)
COC(=O)c1c(C(=O)OC)c(-c2ccc(OC)cc2)n2c1CS(=O)C2 (stereo not drawn)
CCCN(C(=O)c1nn(-c2ccc(C)cc2)c(=O)c2c1c1ccccc1n2C)c1ccccc1C
O=C(NCc1cccnc1)c1ccccc1-c1nc(-c2ccccc2)no1
CC(Oc1ccc(F)cc1)C(=O)Nc1ccc(S(=O)(=O)NC2=NCCCCC2)cc1 (stereo not drawn)
CCCCn1c(N)c(N(CC(C)C)C(=O)c2ccc(S(=O)(=O)N3CCC(C)CC3)cc2)c(=O)[nH]c1=O
CCN(CC(=O)Nc1ccccc1C(F)(F)F)C(=O)c1ccc(N2C(=O)CCC2=O)cc1
CC1(C)CC(=O)/C(=C\c2cccc([N+](=O)[O-])c2)C(C)(C)N1
CC(=O)OCC(=O)C1=CCC2C3CCC4=CC(=O)C=CC4(C)C3(F)C(OC(C)=O)CC12C (stereo not drawn)
COC(=O)C(CCSC)NC(=O)c1cc2c(n(-c3ccccc3)c1=O)CC(C)(C)CC2=O (stereo not drawn)
CCN(CC(=O)N1CCCCCC1)S(=O)(=O)c1ccc(Cl)cc1
CCC1COC(c2cccn2Cc2ccc(Cl)cc2)=N1 (stereo not drawn)
O=C(NCCCc1ccccc1)C(=O)NCC1OCCN1S(=O)(=O)c1ccccc1 (stereo not drawn)
CCOc1ccc(NS(=O)(=O)c2ccc(NC(C)=O)c(OC)c2)cc1
Cc1cccc(/C=N/NC(=O)NC23CC4CC(CC(C4)C2)C3)n1
CS(=O)(=O)N(CC(=O)Nc1ccccc1)c1cccc(Cl)c1Cl
COc1ccc(CNC(=O)COC(=O)CCOc2ccccc2)cc1
Cc1cccc(-n2c(-c3ccccc3)c[nH]c2=S)c1C
COC(OC)c1nc(SCC(=O)Nc2cccc(Cl)c2)ncc1C(=O)O
O=C1CCN(S(=O)(=O)c2ccc(Br)cc2)CCN1
Cc1ccc(C(=O)N2CCCCC2C(=O)O)cc1S(=O)(=O)N1CCCCC1 (stereo not drawn)
Cc1ccc(NC(=O)CSc2nc3ccccc3c3nc(CCn4c(C)nc5ccccc54)nn23)cc1F
O=C(C[C@H]1C/C=C\CC[C@@H](Cc2ccc(F)cc2)C(=O)OC[C@H]2CCCN2C1=O)N[C@H](CO)Cc1ccccc1
CNC(=S)N/N=C/c1c(C)nn(-c2ccccc2)c1Cl
COc1cc(CO)ccc1OCC(=O)Nc1cccc2ccccc12
CCOc1ccc(NC(=O)CN(C)C(=O)c2ccccc2CCc2ccccc2)cc1OCC
Cc1ccc(N(CCCCN2C(=O)c3ccccc3C2=O)C(=O)c2ccc(Cl)s2)cc1
Cc1ccccc1C(=O)N/N=C1/SCC(=O)N1Cc1ccccc1
COC(=O)c1ccccc1NC(=O)c1cc(C2CC2)on1
COc1ccccc1C(C)NC(=O)c1cc(S(=O)(=O)N2CCCCC2)ccc1C (stereo not drawn)
CCCn1c(=O)c(C(=O)NNS(=O)(=O)c2ccc(C)cc2)c(O)c2ccccc21
Cc1ccc(NS(=O)(=O)c2ccc(NC(=O)c3ccccc3C(=O)O)cc2)cc1C
CSc1nc(-c2ccc(Cl)cc2)nn1C(=O)c1ccccc1
CCOc1ccccc1NC(=O)COc1ccc2ccc(=O)oc2c1
Cc1cc(C)cc(N(C(=O)c2csnn2)C(C(=O)NC(C)(C)C)c2ccncc2)c1 (stereo not drawn)
CSc1nc2c(c(=O)[nH]1)C(c1cccc(Br)c1)CC(=O)N2 (stereo not drawn)
Cn1ccc(C(=O)OCC(=O)Nc2ccccc2)n1
O=C(COC(=O)/C=C/c1ccc([N+](=O)[O-])cc1)NCc1cccs1
Cc1cc2cc(CNC(=O)C(C)Oc3ccccc3)ccc2n1C (stereo not drawn)
CC(=O)Nc1ccc(S(=O)(=O)N2CCCC(C(=O)N3CCN(c4ccccc4)CC3)C2)cc1 (stereo not drawn)
COc1ccc(-c2n(CC(=O)OC3CC(C)CCC3C(C)C)c3ccccc3[n+]2C)cc1 (stereo not drawn)
Cc1cc(C)nc(N2C(=O)CC(Cc3ccc(Cl)cc3)C2=O)n1 (stereo not drawn)
C=CCC[C@H](Cc1ccc(F)cc1)C(=O)OC[C@@H](Cc1c[nH]c2ccccc12)NC(=O)[C@H](CC=C)CC(=O)N(CCO)Cc1ccccc1
O=C(O)CC(c1cccc2ccccc12)N1Cc2ccccc2C1=O (stereo not drawn)
COc1ccc(CNC(=O)CN2C(=O)NC3(CCCCCC3)C2=O)cc1OC
Cc1ccc(-c2noc(C3CCCN(C(=O)c4cccc([N+](=O)[O-])c4)C3)n2)o1 (stereo not drawn)
CCc1ccc(Nc2ncnc3nc[nH]c23)cc1
O=C(NCCCc1ccccc1)C(=O)NCC1OCCN1S(=O)(=O)c1cc(F)ccc1F (stereo not drawn)
CC1(C)CC(=O)C(C(O)c2ccccc2)C(C)(C)N1 (stereo not drawn)
CN(C)c1nc2n(c(=S)n1)CCS2
Cc1ccc2c(c1)N(CC(=O)NC1CCCc3ccccc31)C(=O)CO2 (stereo not drawn)
Nc1ccccc1S(N)(=O)=O
O=C(Nc1ccccc1Br)c1ccccc1-c1ccccc1
Cn1nc(C(F)(F)F)c(C#N)c1N1CCN(c2ccccn2)CC1
CS(=O)(=O)NN1C(=O)c2ccccc2NC1c1cccc(O)c1 (stereo not drawn)
Cc1ccc(NC(=O)c2cc3cc(OC(F)(F)F)ccc3[nH]2)cc1
CCOC(=O)CC1C(=O)NCCN1C(=O)c1c(F)cccc1F (stereo not drawn)
CC(=O)N1CCN(c2nnc(-c3ccccc3)c3ccccc23)CC1
Nc1ccc2[nH]ncc2c1
Cc1cc(C)c(S(=O)(=O)N2CCN(C(=O)N3CCOCC3)CC2)c(C)c1
Cc1occc1C(=O)NCCc1ccc(Cl)cc1
O=c1oc2ccccc2cc1-c1cn2cc(Cc3ccc(F)cc3)sc2n1
Cc1ccc(S(=O)(=O)N2CCC[C@H]2C(=O)NC2CCCCC2)cc1
Cc1ccc2nc3c(c(N)c2c1)CCN3C
Cc1cc(C)cc(-n2ccnc2SCC(=O)Nc2ccc(C)c(Cl)c2)c1
Cc1ccc2oc(-c3ccc(NC(=O)CC(C)C)cc3)nc2c1
COc1ccc(CCNC(=O)Cn2cc(C(F)(F)F)cc(Cl)c2=O)cc1
COc1ccc(OC)c(NC(=O)Cn2cnc3sc(C)c(S(=O)(=O)N4CCN(c5ccccc5OC)CC4)c3c2=O)c1
O=C(COc1ccccc1)Nc1ccc2c(c1)Cc1cc(NC(=O)COc3ccccc3)ccc1-2
CC(=O)C(c1ccccc1)C(c1ccccc1)C(C)[N+](=O)[O-] (stereo not drawn)
CCc1cc(C(=O)NNC(=S)Nc2cccc(C)c2)cs1
O=C(COC(=O)c1cccc(-n2cnnn2)c1)c1ccccc1
O=C(CCc1c[nH]c2ccccc12)NCc1ccco1
O=C(NCc1ccc(F)cc1F)c1cc(COc2c(F)cccc2F)on1
CCN(C(=O)CSc1nc2cc(C(=O)O)ccc2c(=O)n1Cc1ccccc1)c1ccccc1
Cc1nn(C2CCS(=O)(=O)C2)c(Cl)c1/C=C/C(=O)OCC(=O)c1c[nH]c2ccccc12 (stereo not drawn)
Cc1cccc(C(=O)NCCNc2nc3cc(C)c(C)cc3cc2C)c1
O=C(Cc1csc(-c2ccccc2)n1)NCc1ccc(F)cc1
CCOc1cc(NC(=S)NCC(C)C)c(OCC)cc1NC(=O)c1ccco1
Cc1c(NC(=O)c2cc(-n3cnnc3)ccc2Cl)cccc1-c1nc2ccccc2s1
CC(=O)Nc1cccc(NC(=O)c2ccccc2OCc2c(C)noc2C)c1
CCn1nc(C)cc1C(=O)N1CCCC(N2CCN(Cc3ccc4c(c3)OCO4)CC2)C1 (stereo not drawn)
Cc1cc(F)ccc1NC(=O)c1ccc(NS(=O)(=O)c2cc(C(C)(C)C)ccc2C)cc1

Potency, active:
COc1cc(NCCCC(C)N)c2ncccc2c1 (stereo not drawn) 44.7 µM
Nc1cccc(N2C(=O)c3cccc4c(N)ccc(c34)C2=O)c1 39.8 µM
Cc1cc2[nH]c3c(c[n+](C)c4ccccc34)c2cc1C 3.55 µM
CCCCn1c(=O)[nH]c2nc3cc(N)ccc3nc2c1=O 50.1 µM
COc1ccc(OC)c2c1C(=O)c1ccccc1C2=O 35.5 µM
O=C(Nc1ccccc1)Nc1ncc([N+](=O)[O-])s1 39.8 µM
CN(CCO)C1=NS(=O)(=O)c2cc([N+](=O)[O-])ccc21 28.2 µM
Nc1c2ccccc2nc2ccccc12 11.2 µM
O=C1c2ccccc2C(=O)c2c1ncn2-c1ccccc1 15.8 µM
